Assay outcomes as filed in PubChem.
BoNT A protease: BoNT A light chain protease inhibition; multiplex microsphere protease substrate cleavage, flow cytometry; AID 588499; inhibition, % at 10 µM; hit rate 0.17% among 360,000
Autofluor counter: compound fluorescence in toxin protease inhibitor counterscreen | AID 624483 | fluorescence intensity (test concentration not listed) | hit rate 3.1% among 360,000 | compound autofluorescence counterscreen, microsphere flow cytometry; stronger effect = higher value; in the data active means fluorescence intensity above about 16000; inconclusive means no clear call, values can overlap the other calls
Anthrax LF prot: inhibitors of Bacillus anthracis lethal factor protease. P15917. multiplex microsphere protease cleavage assay, LF. inhibition, % at 10 µM. hit rate 0.12% among 360,000. AID 588501
Target sequence (P15917 whole entry, looked up): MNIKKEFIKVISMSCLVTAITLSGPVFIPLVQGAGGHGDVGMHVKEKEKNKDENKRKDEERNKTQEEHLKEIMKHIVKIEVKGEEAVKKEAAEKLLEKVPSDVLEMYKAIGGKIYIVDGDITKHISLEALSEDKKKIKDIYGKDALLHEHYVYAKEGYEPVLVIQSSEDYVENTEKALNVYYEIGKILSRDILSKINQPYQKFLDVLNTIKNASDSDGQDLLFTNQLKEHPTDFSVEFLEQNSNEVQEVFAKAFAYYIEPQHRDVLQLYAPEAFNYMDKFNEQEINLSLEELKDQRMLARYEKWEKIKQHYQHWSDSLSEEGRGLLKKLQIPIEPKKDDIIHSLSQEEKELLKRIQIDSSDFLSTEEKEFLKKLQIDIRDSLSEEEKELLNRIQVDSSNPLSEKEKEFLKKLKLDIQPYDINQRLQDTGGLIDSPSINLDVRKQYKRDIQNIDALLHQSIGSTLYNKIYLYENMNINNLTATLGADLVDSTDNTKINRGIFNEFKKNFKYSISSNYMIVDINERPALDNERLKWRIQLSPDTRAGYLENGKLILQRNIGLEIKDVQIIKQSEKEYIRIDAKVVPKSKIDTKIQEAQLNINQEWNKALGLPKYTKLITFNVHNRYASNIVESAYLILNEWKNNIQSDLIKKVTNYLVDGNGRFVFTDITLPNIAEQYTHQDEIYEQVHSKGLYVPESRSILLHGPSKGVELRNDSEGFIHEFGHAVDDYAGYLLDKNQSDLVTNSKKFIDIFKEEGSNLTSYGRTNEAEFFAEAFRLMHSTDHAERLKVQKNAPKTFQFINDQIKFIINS
SARS 3CLpro inh: SARS-CoV 3CLpro protease inhibition; recombinant SARS-CoV 3CLpro, quenched FRET peptide cleavage; inhibition, % at 6 µM; hit rate 0.14% among 290,000; in the data active means inhibition above about 12%
BoNT F protease: blocks Botulinum neurotoxin F light chain protease | Multiplex microsphere protease cleavage assay, flow cytometry | inhibition, % at 10 µM | hit rate 0.22% among 360,000 | AID 588497; in the data active means inhibition above about 35%, passing the limit was not always enough; inconclusive means no clear call, values can overlap the other calls
Each line names hits and unclear results; the compound was inactive in the other large screens. In the library only some 3.5% were active in any assay of this set; here they are far more common. Unless noted, no stated cut-off is given here; in the data, active means inhibition above about 30%; inconclusive means no clear call, values can overlap the other calls; inactive means below that.

CSc1ccccc1NC(=O)c1ccccc1N(Cc1ccccc1)S(C)(=O)=O	Autofluor counter 19711
CCc1ccc(S(=O)(=O)Nc2ccncc2)cc1	none
CCOC(=O)C1=C(C)OC(N)=C(C#N)C1c1cccs1 (centres undefined)	none
COc1cc2[nH]c(=S)n(N(C(C)=O)C(C)=O)c(=O)c2cc1OC	Autofluor counter 22631
CCOc1ccc(C(=O)NC(=S)Nc2ccccn2)cc1[N+](=O)[O-]	none
COCCNC(=O)CSc1nc2nc(C)cc(C)n2n1	Autofluor counter 22346
CC(C)c1ccc(CN(C(=O)C2COc3ccccc3O2)C2CCS(=O)(=O)C2)cc1 (centres undefined)	Autofluor counter 16571
COC(=O)c1sccc1NC(=O)c1ccccc1	none
Cc1ccc(OCCSc2nnc(-c3ccncc3)n2C)cc1	Autofluor counter 22301
CN(C)CCNc1nc2sc3c(c2c(=O)n1-c1ccc(F)cc1)CCCCC3	none
NC1=NC(=Nc2cccc(S(=O)(=O)N3CCOCC3)c2)c2ccccc21	none
COc1ccccc1NC(=O)Cc1csc(NC(=S)Nc2ccccc2)n1	Autofluor counter 20382
CCOC(=O)N=S(N)(=O)c1ccc(Cl)cc1 (centres undefined)	none
CCN(Cc1ccncc1)Cc1ccc(OC)cc1OC	none
Cc1cc2c3c(c1)C1(C(=O)N3C(C)(C)CC2C)C(C#N)=C(N)OC2=C1C(=O)CC(C)(C)C2 (centres undefined)	none
Cn1cc(Br)c(C(=O)NC2C3CC4CC(C3)CC2C4)n1 (centres undefined)	BoNT A protease inconclusive, Autofluor counter 20443
Cc1ccc(S(=O)(=O)Nc2ccc(NC(=O)CN3CCCCC3)c(Cl)c2)cc1	Autofluor counter 19818
CC(=O)c1c(O)c(C)c(O)c2c1OC1=Cc3c(c(C)nn3-c3ccccc3)C(=O)C12C (centres undefined)	none (no result: SARS 3CLpro inh)
CN1CCN(c2ncnc3c2ncn3[C@H]2CN(Cc3ccc(C(=O)O)cc3)C[C@@H](CO)O2)CC1	none (no result: SARS 3CLpro inh)
CN(CC(=O)Nc1cccc(F)c1)C(=O)c1ccccc1Sc1ccccc1C#N	none (no result: SARS 3CLpro inh)
CC1(C)Cc2c(sc3nc(-c4cccs4)n(N)c(=O)c23)CO1	BoNT A protease inconclusive, Autofluor counter 21380
COc1ccc(-n2cnc3cc(NCc4cccs4)ccc32)cc1	none
CC(=O)c1cccc(NC(=O)Nc2cnn(Cc3ccc(Cl)cc3Cl)c2)c1	Autofluor counter 22775
CC(Sc1ccccn1)C(=O)Nc1ccccc1 (centres undefined)	Autofluor counter 20487
Cc1ccc(NC(=O)C2CCCN(S(=O)(=O)c3c(C)noc3C)C2)nc1 (centres undefined)	none
O=C(c1ccc(Br)cc1)C1CCc2occc2C1=O (centres undefined)	Autofluor counter 22206
ONC(=Nc1ccc(Cl)cc1)c1ccccc1	Autofluor counter 22689
O=C(Nc1ccc(N2CCCC2)c(Cl)c1)c1cccc(-c2cc3ccccc3oc2=O)c1	none
O=C(Nc1cccc(-c2nnc(-c3ccccc3)o2)c1)C1CCCCC1	none
FC(F)Sc1ccc(NC(=S)NC2CCCCC2)cc1	none
Cc1nn(C)cc1CN(C)C(=O)c1cc2nc(-c3ccco3)cc(C(F)(F)F)n2n1	none
CC(C)NC(=S)NNC(=O)C12CC3CC(CC(C3)C1)C2	BoNT A protease inconclusive, Autofluor counter 24739
O=C(Cn1cnc2ccccc21)NCc1ccccc1	Autofluor counter 21986
COc1cccc(C(=O)Nc2ccc3c(c2)C(=O)N(CCC(=O)O)C3=O)c1	BoNT A protease inconclusive, Autofluor counter 20871
CCSc1nnc(NC(=O)C(CC)(C(F)(F)F)C(F)(F)F)s1	none
COc1cc(C(=O)N2CCCC(c3nc(-c4cccs4)no3)C2)cc(OC)c1OC (centres undefined)	Autofluor counter 17019
COc1ccc(N2CCN(/C(=N\S(=O)(=O)c3ccc(C)cc3)Nc3nc(C)cc(C)n3)CC2)cc1	Autofluor counter 19034
CSc1ccccc1NC(=O)c1onc(C)c1Cl	none
COc1ccc(S(=O)(=O)N2Cc3ccccc3CC2C(=O)Nc2nccs2)cc1 (centres undefined)	Autofluor counter 23488
CCN(CC)c1ccc(NC(=O)c2cnc3ccccn3c2=O)c(C)c1	none
COc1ccc(C(OC(=O)c2c(C)noc2C)C(=O)NC2CCCC2)cc1 (centres undefined)	Autofluor counter 19678
CCOC(=O)c1c2c3c(cccc3n(C)c1=O)C(=O)c1ccccc1-2	BoNT F protease 40
Cc1cc(NC(=O)C(=O)NCCN2CCN(S(C)(=O)=O)CC2)ccc1Br	none
CCOC(=O)CSc1nc2c(sc(=S)n2-c2ccccc2OC)c(=O)n1Cc1ccco1	Autofluor counter 16526
CCOC(=O)c1sc(NC(=O)CSc2ncn(-c3ccccc3)n2)nc1C	none
CC(C)CCn1c(=O)c2ccccc2c2ccccc2c1=O	none
CCCOC(=O)C1=C(C)NC2=C(C(=O)C(C(=O)OC)C(C)C2)C1c1ccc(N(CC)CC)cc1 (centres undefined)	none
Cc1ccc(NC(=O)NCc2ccc3[nH]c(C)cc3c2)cc1	none
Cc1ccc(C(=O)OCC(=O)Nc2ccccc2)cc1NC(=O)c1ccco1	Autofluor counter 17209
CC(=O)Nc1cc(OC(C)=O)c2nonc2c1OC(C)=O	SARS 3CLpro inh 37
COc1cccc(C#Cc2c(C=O)n(C)c3ccccc23)c1	BoNT A protease 36.3, Anthrax LF prot 37.1 (no result: SARS 3CLpro inh)
C=CCOc1ccccc1/C=c1\sc2nc(=O)c(C)nn2c1=O	Autofluor counter 23330
Cn1c(SCc2ccccc2)nnc1-c1ccncc1	BoNT A protease inconclusive, Autofluor counter 24601
Cc1ccc2c(c1)C(=O)C(=O)N2CCOc1ccccc1	none
Cc1ccc(S(=O)(=O)Nc2cc(C(=O)O)ccc2N2CCCCC2)cc1	Autofluor counter 23478
Cc1ccc(C(=O)N/C(=C/c2cccc([N+](=O)[O-])c2)C(=O)NC(C)C)cc1	none
CCCOc1ccc(/C=C/C(=O)Nc2ccc([N+](=O)[O-])cc2C)cc1OC	BoNT A protease inconclusive, Autofluor counter 22086
COc1ccccc1Nc1nc(N)nc(CN2CCN(c3ccccc3)CC2)n1	Autofluor counter 21394
N#CCCN(CCC#N)c1nncs1	none
CCOC(=O)c1nn(-c2ccc(Br)cc2)cc1C(=O)c1cccc2ccccc12	Autofluor counter 20527
c1ccc(-c2nnc(C3CC(c4ccncc4)=NO3)o2)cc1 (centres undefined)	none (no result: SARS 3CLpro inh)
COc1ccc(OCC(=O)Nc2cc(OC)cc(OC)c2)cc1	none
Cc1cc(C(=O)Nc2nnc(C3CCCCC3)s2)cs1	BoNT A protease inconclusive, Autofluor counter 23418
CCN(CC)S(=O)(=O)c1cccc(NC(=O)C2SC(=Nc3ccc(C)cc3C)C(C(=O)NCC3CCCO3)=C2N)c1 (centres undefined)	Autofluor counter 23589
COc1ccc(/C=C/C(=O)N(CC(C)C)CC(C)C)cc1Br	BoNT A protease inconclusive, Autofluor counter 21487
N#Cc1c(N)sc2c1CCN(CCc1ccccc1)C2	BoNT A protease 65
CCc1c(C)nc2ncnn2c1NCCc1ccc(OC)c(OC)c1	Autofluor counter 18500
Cc1cc(C)nc(NS(=O)(=O)c2ccc(NC(=O)CCN3C(=O)c4ccccc4C3=O)cc2)n1	Autofluor counter 16582
CCOC(=O)c1c2c3c(cccc3[nH]c1=O)C(=O)c1ccccc1-2	none
N#Cc1sc2nc(C3CC3)cc(-c3ccc(Cl)cc3)c2c1N	none
O=C(Nc1ccc2c(c1)OCO2)C1CC(c2ccccc2O)=NO1 (centres undefined)	none
O=C(Nc1ccccc1Br)C1CC(=O)N(c2ccc3c(c2)OCCO3)C1 (centres undefined)	Autofluor counter inconclusive (no result: SARS 3CLpro inh)
